Most compounds without a hit are left out; they make up all but 4.2% or so of the library.
FBA Mtb inh – Mtb FBA enzyme inhibitors, primary screen, biochemical, fluorescence, strain H37Rv | purified M. tuberculosis FBA, fluorescence read-out | inhibition, % at 1 µM | AID 588726, 2011 | actives 2.3% (n = 360,000); in the data active = inhibition above about 27%;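 note: 0% = vehicle and 100% = reference inhibitor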
Mtb bLac sens – beta-lactam sensitization of Mtb H37Rv, H37Rv; M. tuberculosis H37Rv growth with meropenem, percent inhibition; inhibition, % at 25 µM; actives 0.27% (n = 330,000); AID 434955, 2010; call rule not given here;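 note: growth measured after seven days incubation then overnight dye step; 0% = bacteria only wells and 100% = bacteria with antibiotic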
RecA intein inh – Mtb RecA intein splicing inhibitors, primary screen, biochemical, fluorescence, HTS | Protein RecA (Mycobacterium tuberculosis (strain ATCC 25618 / H37Rv)), P9WHJ3 | cell-free RecA intein splicing | inhibition, % (concentration not given with the values) | actives 0.75% (n = 290,000) | AID 2221, 2009; in the data active = inhibition above about 30%; inconclusive = no clear call, values can overlap the other calls;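 note: 0% = vehicle wells and 100% = reference inhibitor control wells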
Target sequence (P9WHJ3 whole entry, looked up): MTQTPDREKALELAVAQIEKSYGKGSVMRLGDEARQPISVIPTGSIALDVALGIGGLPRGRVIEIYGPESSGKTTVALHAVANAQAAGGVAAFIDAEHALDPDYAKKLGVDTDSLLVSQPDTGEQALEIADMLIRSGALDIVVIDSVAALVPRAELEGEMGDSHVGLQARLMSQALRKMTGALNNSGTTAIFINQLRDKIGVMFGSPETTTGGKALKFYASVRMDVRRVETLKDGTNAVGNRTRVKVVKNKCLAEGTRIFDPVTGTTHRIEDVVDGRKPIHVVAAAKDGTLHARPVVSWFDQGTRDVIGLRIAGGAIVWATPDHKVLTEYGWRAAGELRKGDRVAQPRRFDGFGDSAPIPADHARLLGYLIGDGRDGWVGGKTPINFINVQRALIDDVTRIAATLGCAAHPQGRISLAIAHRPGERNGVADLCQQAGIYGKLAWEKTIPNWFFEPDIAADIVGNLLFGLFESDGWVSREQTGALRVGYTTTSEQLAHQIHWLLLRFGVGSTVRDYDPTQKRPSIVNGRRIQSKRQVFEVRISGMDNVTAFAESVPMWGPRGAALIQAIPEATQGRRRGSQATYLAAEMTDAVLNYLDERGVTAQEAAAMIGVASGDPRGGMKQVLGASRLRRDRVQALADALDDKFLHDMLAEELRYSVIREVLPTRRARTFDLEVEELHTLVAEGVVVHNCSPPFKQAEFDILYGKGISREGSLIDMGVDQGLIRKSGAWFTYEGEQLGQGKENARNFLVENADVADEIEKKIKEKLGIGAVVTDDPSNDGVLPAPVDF
CCHF vOTU inh – CCHFV vOTU protease inhibitors, primary screen, biochemical, Pep-AMC substrate, fluorescence | Crimean-Congo hemorrhagic fever virus L polyprotein viral ovarian tumor (vOTU) protease … | inhibition, % at 11.5 µM | actives 0.55% (n = 370,000); note: 0% = vehicle wells with enzyme and 100% = no enzyme wells
GDH-TPI counter – GDH-TPI coupling enzyme inhibitors, primary screen, artefact control for M. tuberculosis FBA inhibitor project, biochemical, absorbance, full deck | GDH-TPI coupled enzyme counterscreen, NADH absorbance | inhibition, % at 4.8 µM | actives 1.2% (n = 360,000);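 note: 0% = DMSO wells and 100% = wells lacking the enzyme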
* marks the source's active call; other numbers are inactive results; ? = inconclusive; nt = not tested or not shown; + = active, no number. Cut-off read from the data, not from the text of the source, unless noted: active = inhibition above about 30%; inactive = the rest.

SMILES	FBA Mtb inh	Mtb bLac sens	RecA intein inh	CCHF vOTU inh	GDH-TPI counter
c1coc(-c2nnc(-c3cccs3)o2)c1	150*	-20	nt	-23	6
CN(C)c1nc(-c2ccccc2)cc(C(F)(F)F)c1C#N	7	-8	-14	0	-3
O=C(Cc1ccccc1)NCC(=O)N/N=C/c1ccc([N+](=O)[O-])s1	-3	98	-4	31*	5
CC(C)(C)c1ccc(S(=O)(=O)N2CCC(C(=O)N3CCN(C4CCCCC4)CC3)CC2)cc1	nt	nt	nt	7	nt
CCN(CC)C(=O)CC[C@@H]1CC[C@]2(CCCN(Cc3ccc(Br)cc3)C2)O1	nt	nt	nt	6	nt
COc1cccc(NC(=O)CN(C)C(=O)CC2Sc3ccccc3NC2=O)c1 (stereo not given)	4	0	nt	-7	6
CC(=O)Nc1ccc(-c2nc3ccc(NC(C)=O)cc3o2)cc1	+	-3	-2	-232	10
Fc1cccc(F)c1Cn1ccc2ccc(-c3ccc4ccn(Cc5c(F)cccc5F)c4c3)cc21	nt	nt	nt	-3	nt
Cc1[nH]c(C(=O)N/N=C/c2ccc(C(=O)O)cc2)c(C)c1C(=O)N/N=C/c1ccc(C(=O)O)cc1	-1	4	2	17	74*
CCN1Cc2nnn(CC3CCCCC3)c2-c2ccccc2S1(=O)=O	nt	nt	nt	2	nt
CCOC(=O)c1sc2nc(C)nc(NCc3ccc(Cl)cc3)c2c1C	18	-3	2	-10	7
CC(C)C12CN3CC(C(C)C)(CN(C1)C3c1ccc3c(c1)OCO3)C2=O (stereo not given)	-2	2	1	8	-9
CN(C)c1ccc(/C=N\Nc2ccccn2)cc1	2	-4	-3	10	76*
Cc1ccc(C(Nc2ccccc2)c2ccc3ccc(C)nc3c2O)c(C)c1 (stereo not given)	nt	nt	nt	29	nt
Cc1cc(C(=O)N/N=C/c2cccnc2)n[nH]1	1	-10	0	22	-5
CCn1cc(C(=O)O)c(=O)c2cc(F)c(N3CCNCC3)cc21	55*	100	-3	nt	27
COc1ccccc1CNC(=O)CCN1C(=O)c2ccccc2C1=O	117*	0	-1	-5	2
Cc1c(C(=O)N2CCC(C)CC2)sc2ncnc(N(C)c3ccccc3)c12	0	-4	7	-11	35*
COc1ccc(N2C(=O)/C(=C\c3ccco3)N=C2SCC(=O)NC(C)(C)C)cc1Cl	3	-6	38*	3	11
O=C1NC(=O)C2(CCC(C3CCCCC3)CC2)N1 (stereo not given)	-2	nt	nt	11	-5
COc1ccc(CCNC(=O)c2c(N)n(CCN3CCOCC3)c3nc4ccccc4nc23)cc1OC	12	24	-65	-5	3
Cc1nn(Cc2ccccc2Cl)c(C)c1NC(=O)c1nc2ncccn2n1	0	4	3	-7	37*
C/C(=N/Nc1ccccc1C(=O)O)c1cccs1	-3	1	-5	-1	33*
COCC(=O)N(C[C@H]1[C@H](c2ccccc2)[C@@H](CO)N1C(=O)NC(C)C)C(C)C	nt	nt	nt	-1	nt
COc1ccc(N2CCN(S(=O)(=O)c3c(C)noc3/C=C/N(C)C)CC2)cc1	2	-4	0	15	40*
SMILES	FBA Mtb inh	Mtb bLac sens	RecA intein inh	CCHF vOTU inh	GDH-TPI counter
O=C1NC(=Nc2ccccc2Cl)S/C1=C\c1cccc([N+](=O)[O-])c1	0	-2	nt	2	22
COc1cc(/C=N/NC(=O)c2ccc3c(c2)OCCO3)c(Br)c(Br)c1O	-1	6	-1	23	37*
CC(Oc1ccc(F)cc1)C(=O)Nc1cc(S(=O)(=O)N2CCOCC2)ccc1N1CCCCC1 (stereo not given)	0	-5	8	6	0
Cc1cccc(CCNC(=O)Cn2nc(-c3ccccc3)ccc2=O)c1	nt	nt	nt	-5	nt
COc1ccc(C2CC(c3ccc(Cl)cc3)=NN2c2ccc(S(N)(=O)=O)cc2)cc1 (stereo not given)	+	nt	nt	-103	6
Cc1cccn2c(=O)c3cc(C(=O)NC4CCCC4)c(=N)n(C4CCCC4)c3nc12	+	13	-438	-103	2
COc1cc(C(=O)C(=O)c2ccc(OC)c(OC)c2)ccc1O	-6	nt	nt	13	32*
COc1ccc(S[C@]2(C(=O)N3CCN(c4ncccn4)CC3)CC(=O)N(c3ccc(Cl)cc3)[C@@H]2c2ccc(OC)cc2)cc1	nt	nt	nt	-4	nt
Cc1cccn2c(=O)c3cc(C(=O)NC4CCCCC4)n(C)c3nc12	5	4	-5	6	8
Cc1c2ccccc2nc2c(F)c(NCCO)c(F)c(F)c12	0	-3	-31	14	13
COC(=O)[C@]12C[C@H](CC(=O)NCC34CC5CC(CC(C5)C3)C4)C(=O)N(Cc3cccc4ccccc34)C1=C[C@H](C1CCCC1)O[C@@H]2C	nt	nt	nt	19	nt
COc1ccc2cc3cc(C(=O)NCc4ccco4)oc3nc2c1	140*	55	0	-283	20
Cn1cccc1/C=N/NC(=O)c1cc(-c2cccs2)nc2ccccc12	19	-11	1	-23	31*
Cc1ccc2nc(-c3ccc(NC(=O)CN4CCN(c5ccccn5)CC4)cc3)sc2c1	40*	2	-1	-10	30
CC(C)CC(NC(=O)CCl)c1ccccc1 (stereo not given)	0	93	44*	0	4
COC(=O)[C@]12C[C@H](CC(=O)NCc3cccc4ccccc34)C(=O)N(Cc3ccc(Cl)cc3Cl)C1=C[C@H](C(C)(C)C)O[C@@H]2C	nt	nt	nt	20	nt
CCN(CC)C(=O)CSc1nnc2nnc3cc(Cl)ccc3n12	1	97	42*	0	0
COCCNC(=O)CSc1nc2cc(OC)c(OC)cc2c(=O)n1CCC1=CCCCC1	-1	nt	0	3	8
O=C(NCCc1ccccc1F)c1cc2ccccn2n1	nt	nt	nt	-5	nt
CCCN1CCCCC(NC(=O)c2ccc3ccccc3c2)C1=O (stereo not given)	nt	nt	nt	-9	nt
Nc1nn2cc(-c3ccccc3)nc2c2ccccc12	+	14	5	-212	4
CCOC(=O)C1Nc2c(F)cc(C)cc2C2c3ccccc3CC12 (stereo not given)	9	87	45*	-8	-2
CN(C)c1ccc(/C=N/NC(=O)CCCCCNC(=O)c2ccccc2)cc1	17	2	-1	-4	58*
CCCCCCCC(=O)N1CCN(c2cc3c(cc2F)c(=O)c(C(=O)O)cn3CC)CC1	4	47	-3	-12	4
CCOC(=O)[C@@]12CN(C(=O)OC(C)(C)C)CC=C1N(Cc1ccc(OC)cc1)C(=O)[C@H]2CC(=O)NCC1CCCCC1	nt	nt	nt	14	nt
CC1CC(C)CN(CCCNC(=O)c2cc3c(s2)-c2ccccc2OC3)C1 (stereo not given)	+	36	-13	-395	15

Screening results from PubChem BioAssay.
